{"source": "PubChem BioAssay AID1745848", "about": "(National Center for Advancing Translational Sciences (NCATS), 2022)", "note": "Screen size: about 2,100 compounds; about 940 (45%) were called active. Roughly 48% stayed inconclusive and do not appear here. Calls come from the whole dose curve; as a rule, active = well fitted inhibition curve with a large enough effect; inconclusive = small, poorly fitted or top-dose-only effect; inactive = no such curve, though single readings can be large or run the other way. So high a share suggests a set chosen from earlier hits. The list shows a part of the results. Potency is the fitted concentration of half-maximal effect."}
{"assay": "Confirmatory qHTS for Inhibitors of ATXN expression; note: nearly all actives have a fitted effect of over 65% in size;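 for activity change, negative = inhibition: 0% = DMSO vehicle wells and -100% = medium-only wells without cells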", "conditions": "ATXN2-luciferase reporter cells, luminescence, 24 h; series mostly up to 11.5 µM; activity change, negative = inhibition: at the top concentration", "in_short": "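A titration, incubated 24 h with reporter cells expressing ATXN2-luciferase. Luminescence (SteadyGlo) gives ATXN2 expression, multiplexed GF-AFC fluorescence gives viability; normalised to DMSO and medium-only wells.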"}
{"molecule": "CCOC(=O)c1c(NC(=O)COC(=O)CNC(=O)c2ccco2)sc(C)c1C", "Potency": "2.51 µM (active)"}
{"molecule": "O=C(N/N=C\\c1c(O)ccc2ccccc12)c1ccc(Cn2cccn2)o1", "Potency": "0.708 µM (active)"}
{"molecule": "COc1ccc(-c2nn(-c3ccccc3)cc2C(=O)NC(=S)NNC(=O)c2ccncc2)cc1", "Potency": "15.8 µM (active)"}
{"molecule": "CCCCC(=O)NC(c1ccc(N(CC)CC)cc1)c1ccc2cccnc2c1O", "note": "(stereo unspecified)", "Potency": "0.355 µM (active)"}
{"molecule": "NC(=O)c1cc([N+](=O)[O-])ccc1NCc1ccc(N)cc1", "Potency": "4.47 µM (active)"}
{"molecule": "O=[N+]([O-])c1c(Nc2ccccn2)cc(Cl)c2nonc12", "Potency": "7.94 µM (active)"}
{"molecule": "CCOc1cc(C=C(C(=O)OC)C(=O)OC)ccc1OCc1ccc([N+](=O)[O-])cc1", "Potency": "25.1 µM (active)"}
{"molecule": "CCOC(=O)COc1ccc(Br)cc1/C=C/c1[nH]c(=O)[nH]c(=O)c1[N+](=O)[O-]", "activity change, negative = inhibition": "-23.6% (inactive)"}
{"molecule": "CCN1CCN(CCCNC(=O)c2ccc(/C=C3/Sc4ccccc4N(Cc4ccccc4F)C3=O)cc2)CC1", "Potency": "28.2 µM (active)"}
{"molecule": "COC(=O)C(Cc1ccc(O)cc1)NC(=O)C(C)Oc1ccccc1", "note": "(stereo unspecified)", "activity change, negative = inhibition": "-11.3% [at 57.5 µM] (inactive)"}
{"molecule": "CC(=O)c1ccc(N2CCN(CC(O)COC(c3ccccc3)c3ccccc3)CC2)cc1", "note": "(stereo unspecified)", "activity change, negative = inhibition": "-21.7% (inactive)"}
{"molecule": "Oc1c(C(Nc2ccccn2)c2cccnc2)cc(Cl)c2cccnc12", "note": "(stereo unspecified)", "Potency": "12.6 µM (active)"}
{"molecule": "CC(C)[C@@H]1CC[C@@H](C)C[C@H]1OC(=O)C[n+]1cc(-c2ccc(Cl)cc2)n2c1CCCCC2", "Potency": "15.8 µM (active)"}
{"molecule": "O=C(N/N=C/c1c(O)ccc2ccccc12)c1cccnc1", "Potency": "3.16 µM (active)"}
{"molecule": "CC(C)(C)S(=O)(=O)/C(C#N)=N/Nc1ccc(Cl)cc1", "Potency": "20 µM (active)"}
{"molecule": "Cc1nc(-c2ccc(F)cc2)c(CC(=O)N(C)CC(=O)Nc2ccc(Cl)c(C(F)(F)F)c2)s1", "Potency": "25.1 µM (active)"}
{"molecule": "COc1cccc(/C=N/NC(=O)c2ccc(=O)n(C)c2)c1O", "Potency": "15.8 µM (active)"}
{"molecule": "CC(=O)c1ccc(NC(=O)COC(=O)c2c3c(nc4ccccc24)/C(=C\\c2cccs2)CCC3)cc1", "Potency": "20 µM (active)"}
{"molecule": "CCC(=O)NC(c1ccco1)c1cc(Cl)c2cccnc2c1O", "note": "(stereo unspecified)", "Potency": "2.82 µM (active)"}
{"molecule": "COc1ccc(/C=N/NC(=O)c2nc(-c3ccccc3)n(-c3ccccc3)n2)c(O)c1", "Potency": "3.98 µM (active)"}
{"molecule": "Cc1ccc(C(C)C)c(OCc2ccc(C(=O)N/N=C/c3ccc(O)c(O)c3)cc2)c1", "Potency": "2.51 µM (active)"}
{"molecule": "O=C(NCc1cc(C(F)(F)F)ccc1Cl)c1cccc2c1C(=O)c1ccc(N3CCOCC3)cc1S2(=O)=O", "Potency": "3.98 µM (active)"}
{"molecule": "O=C(CSc1ccc2ccccc2n1)N/N=C/c1ccccc1O", "Potency": "14.1 µM (active)"}
{"molecule": "CCN(CC)CCNC(=O)CCc1c(C)nc2c(c(C)nn2-c2ccc(C)cc2)c1C", "Potency": "3.16 µM (active)"}
{"molecule": "Cc1cc(C)cc(NC(=O)/C(C#N)=C/c2cn(CC(=O)NCc3ccco3)c3ccccc23)c1", "Potency": "1.78 µM (active)"}
{"molecule": "Cc1ccccc1C(=O)N1CCN(c2ccc(NC(=O)c3ccco3)cc2Cl)CC1", "Potency": "17.8 µM (active)"}
{"molecule": "CC1CC2(C)Oc3ccccc3CC2C(C)C1CNCCCN(C)C", "note": "(stereo unspecified)", "Potency": "14.1 µM (active)"}
{"molecule": "O=C(Nc1nc(-c2ccccn2)cs1)c1ccccc1-n1cnnn1", "Potency": "2 µM (active)"}
{"molecule": "CCCCCc1ccc(OCCC[n+]2ccccc2)c(CCCCC)c1", "Potency": "14.1 µM (active)"}
{"molecule": "CCOC(=O)[C@H]1[C@H]2COc3ccc(OC)cc3[C@@H]2N2C(=O)c3cc(OC)c(OC)cc3NC(=O)[C@@]12C", "activity change, negative = inhibition": "-9.99% (inactive)"}
{"molecule": "CC(=O)NC(c1ccco1)c1ccc2cccnc2c1O", "note": "(stereo unspecified)", "Potency": "1.41 µM (active)"}
{"molecule": "CC(=O)c1sc(C(C)(C)C)cc1NC(=O)/C=C/C(=O)O", "Potency": "17.8 µM (active)"}
{"molecule": "C/C(=N\\NC(=O)c1cc(C2CC2)nc2ccccc12)c1ccc(O)cc1O", "Potency": "3.55 µM (active)"}
{"molecule": "Cc1sc(NC(=O)c2cc(-c3ccc(Cl)cc3)nc3ccccc23)c(C(N)=O)c1C", "Potency": "7.08 µM (active)"}
{"molecule": "Cc1cc(N/N=C/c2ccc(O)cc2O)nc(-n2nc(C)cc2C)n1", "Potency": "5.01 µM (active)"}
{"molecule": "O=C1c2cccc3c([N+](=O)[O-])ccc(c23)C(=O)N1c1ccccn1", "Potency": "3.98 µM (active)"}
{"molecule": "COc1cccc(/C=N/NC(=O)c2cc(-c3ccccn3)nc3ccccc23)c1O", "Potency": "2.82 µM (active)"}
{"molecule": "NC(Cc1ccc(Cl)cc1)c1csc(NC(=O)Nc2ccccc2-c2ccccc2)n1", "note": "(stereo unspecified)", "Potency": "3.16 µM (active)"}
{"molecule": "O=C(/C=C/c1ccccc1)c1cc(Br)ccc(=O)c1O", "Potency": "28.2 µM (active)"}
{"molecule": "O=C(O)CCn1cc(/C=C/C(=O)c2ccc(Cl)cc2)c(-c2ccc(Br)cc2)n1", "Potency": "25.1 µM (active)"}
{"molecule": "CCN(CC)S(=O)(=O)c1ccc(N/N=C/c2cc(OC)ccc2O)nc1", "Potency": "0.794 µM (active)"}
{"molecule": "Cc1cc(C)c2c(N)c3cccc(C)c3nc2n1", "Potency": "10 µM (active)"}
{"molecule": "Oc1ccc2ccccc2c1/C=C/c1ccc2c(Br)cc(Br)c(O)c2n1", "Potency": "12.6 µM (active)"}
{"molecule": "N#C/C(=C\\C=C\\c1ccccc1[N+](=O)[O-])C(=O)NC1CCCCC1", "Potency": "17.8 µM (active)"}
{"molecule": "Clc1ccc2c(NCc3ccccc3)ccnc2c1", "Potency": "15.8 µM (active)"}
{"molecule": "c1ccc(-c2cccc(-c3ccccn3)n2)nc1", "Potency": "0.112 µM (active)"}
{"molecule": "O=C(CN1C(=O)c2ccccc2S1(=O)=O)Nc1ncc(Cl)cc1Cl", "Potency": "2.82 µM (active)"}
{"molecule": "Cc1ccc2ccc3cccnc3c2n1", "Potency": "4.47 µM (active)"}
{"molecule": "O=C(CCc1ccccc1)NC(c1cccs1)c1cc(Cl)c2cccnc2c1O", "note": "(stereo unspecified)", "Potency": "2.24 µM (active)"}
{"molecule": "CCC(=O)NC(c1ccco1)c1cc(Br)c2cccnc2c1O", "note": "(stereo unspecified)", "Potency": "11.2 µM (active)"}
{"molecule": "COc1ccc([C@@]2(C(C)C)ON(c3ccccc3C(F)(F)F)C2=O)cc1", "activity change, negative = inhibition": "-15.7% (inactive)"}
{"molecule": "O=C(NN=C(c1ccccc1)c1ccccn1)c1ccccc1", "Potency": "2.24 µM (active)"}
{"molecule": "COc1cccc(-c2ccc(NC(=O)C3CCCN(Cc4cnn(C(C)C)c4)C3)cc2)c1", "note": "(stereo unspecified)", "Potency": "3.16 µM (active)"}
{"molecule": "Cc1cc(C)n(-c2nc(NCCN(C)C)c3c4c(sc3n2)COC(C)(C)C4)n1", "Potency": "3.16 µM (active)"}
{"molecule": "CCOc1ccc(NCc2cccn2-c2nnc(N3CCC(C(=O)NCCCN4CC(C)CC(C)C4)CC3)s2)cc1", "note": "(stereo unspecified)", "Potency": "3.16 µM (active)"}
{"molecule": "CC(O)(c1ccccc1)c1nc(-c2ccncc2)cs1", "note": "(stereo unspecified)", "activity change, negative = inhibition": "7.8% (inactive)"}
{"molecule": "O=C(CNS(=O)(=O)c1ccc([N+](=O)[O-])cc1)N/N=C/c1ccc(O)cc1O", "Potency": "3.16 µM (active)"}
{"molecule": "Clc1ccc(COC(Cn2ccnc2)c2ccc(Cl)cc2Cl)c(Cl)c1", "note": "(stereo unspecified)", "Potency": "2.82 µM (active)"}
{"molecule": "Nc1ncn([C@@H]2O[C@H](CO)[C@@H](O)[C@H]2O)c(=O)n1", "Potency": "3.98 µM (active)"}
{"molecule": "NC(c1ccccc1)c1csc(NC(=O)Nc2ccccc2Oc2ccccc2)n1", "note": "(stereo unspecified)", "Potency": "3.16 µM (active)"}
{"molecule": "Cc1ncc(CO)c(/C=N/Nc2ccc(C(F)(F)F)cn2)c1O", "Potency": "3.55 µM (active)"}
{"molecule": "O=C(CSc1n[nH]c(-c2ccccn2)n1)Nc1ccc(Cl)cc1", "Potency": "1.26 µM (active)"}
{"molecule": "Cc1ccc(CN2CC(C(=O)Nc3ncc(C)s3)CC2=O)cc1", "note": "(stereo unspecified)", "Potency": "1.78 µM (active)"}
{"molecule": "COc1ccc(-c2csc3ncnc(Sc4nnnn4C)c23)cc1", "Potency": "3.16 µM (active)"}
{"molecule": "CC(=O)NC(c1ccccc1)c1cc(Cl)c2cccnc2c1O", "note": "(stereo unspecified)", "Potency": "2.82 µM (active)"}
{"molecule": "COc1cccc(/C=N/n2c(N)c(S(=O)(=O)c3cccs3)c3nc4ccccc4nc32)c1OC", "Potency": "14.1 µM (active)"}
{"molecule": "Cc1cccc(OCCCC(=O)Nc2nccs2)c1", "Potency": "3.16 µM (active)"}
{"molecule": "COc1ccc(CC(=O)N/N=C(\\C)c2ccccn2)cc1", "Potency": "11.2 µM (active)"}
{"molecule": "Cn1c(=O)c2cc(NC(=O)Nc3cccnc3)ccc2n1Cc1ccc(Cl)cc1", "activity change, negative = inhibition": "-17.8% [at 57.5 µM] (inactive)"}
{"molecule": "N=c1c2c(n(Cc3ccc(Br)cc3)c3c1CCC3)CCCC2", "Potency": "1.12 µM (active)"}
{"molecule": "COc1ccccc1NS(=O)(=O)c1cccc(C(=O)N/N=C/c2ccc([N+](=O)[O-])o2)c1", "Potency": "11.2 µM (active)"}
{"molecule": "O=[N+]([O-])c1ccc(NC(c2ccccc2)c2ccc3cccnc3c2O)cc1", "note": "(stereo unspecified)", "Potency": "1.26 µM (active)"}
{"molecule": "COc1ccc(C(=O)Nc2nc(-c3ccc(S(=O)(=O)N4CCOCC4)cc3)cs2)cc1", "Potency": "1.78 µM (active)"}
{"molecule": "COc1ccc(/C=C/C(=O)Nc2cccc(S(=O)(=O)N3CCCC3)c2)cc1OC", "activity change, negative = inhibition": "-15.2% (inactive)"}
{"molecule": "CC1CCCCN1S(=O)(=O)c1ccc(C(=O)Nc2nnc(-c3ccccc3Cl)o2)cc1", "note": "(stereo unspecified)", "Potency": "2.51 µM (active)"}
{"molecule": "Cc1cnc(NC(=O)CN2CCN(c3ccccn3)CC2)s1", "Potency": "5.62 µM (active)"}
{"molecule": "CN(c1ccccc1)S(=O)(=O)c1ccc(C(=O)Nc2nnc(-c3ccc(F)cc3)o2)cc1", "Potency": "15.8 µM (active)"}
{"molecule": "CC1(C)Cc2ccccc2C(NNC(=O)c2ccccn2)=N1", "Potency": "15.8 µM (active)"}
{"molecule": "Cc1cccc(OCCCC(=O)Nc2nc3ccccc3[nH]2)c1", "Potency": "0.891 µM (active)"}
{"molecule": "O=c1c2ccccc2sc2nc(CCl)nn12", "Potency": "3.16 µM (active)"}
{"molecule": "Cc1cc(C(=O)CN2C(=O)c3ccccc3S2(=O)=O)c(C)n1C(C)C", "Potency": "1.58 µM (active)"}
{"molecule": "CCNc1ccc(Br)cc(C(=O)/C=C/c2ccccc2Cl)c1=O", "activity change, negative = inhibition": "0.525% (inactive)"}
{"molecule": "O=C(Cc1ccc(-c2ccccc2)cc1)Nc1ccccn1", "Potency": "15.8 µM (active)"}
{"molecule": "CN1CCC(N(C)C(=O)c2ccc(Cl)c(S(=O)(=O)N3CCc4ccccc43)c2)CC1", "activity change, negative = inhibition": "-26% [at 57.5 µM] (inactive)"}
{"molecule": "Cc1ccc2[nH]c(O)c(N=NC(=O)C3CC3c3ccccc3)c2c1Br", "note": "(stereo unspecified)", "activity change, negative = inhibition": "-23.6% (inactive)"}
{"molecule": "COc1cccc(C2CC(c3c(-c4ccccc4)c4cc(Cl)ccc4[nH]c3=O)=NN2S(C)(=O)=O)c1OC", "note": "(stereo unspecified)", "Potency": "2.82 µM (active)"}
{"molecule": "COc1ccccc1C(=O)NNC1=C(C(=O)C(F)(F)F)CCC1", "Potency": "1.58 µM (active)"}
{"molecule": "Cc1ccc(-n2c(-c3ccccc3)c[n+]3c2CCc2ccccc2-3)c(C)c1", "Potency": "0.794 µM (active)"}
{"molecule": "O=C1N(c2ccccc2)C[C@@H]2C[C@@H](c3cc4ccccc4o3)N3CCC[C@@]123", "Potency": "0.316 µM (active)"}
{"molecule": "CCN(CC)S(=O)(=O)c1cccc(C(=O)N/N=C(\\C)c2ccc(O)cc2O)c1", "Potency": "3.16 µM (active)"}
{"molecule": "COc1ccc(C(=O)NNC(=S)NC(=O)c2ccccc2)cc1", "Potency": "14.1 µM (active)"}
